Reference: PubChem BioAssay (NCI)
This is part of a sample that, as a whole, favours compounds with a hit. Of some 83,000 tested, about 20% had one in any assay.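 Interpretation: 100, growth as untreated; towards 0, rising growth inhibition; 0, no net growth; 0 to -100, cell death. Compounds scoring below 10 were considered active.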 Calls of active or inactive are those of the source.

Assays:
Experiment in all cases: NCI-60 one-dose screen, 48 h (100 = growth as untreated, 0 = no growth, -100 = all killed)
Conditions in all cases: 10 µM
T-47D breast = tested on: T-47D breast
BT-549 breast = tested on: BT-549 breast
MDA-MB-435 melanoma = tested on: MDA-MB-435 melanoma
SW-620 colon = tested on: SW-620 colon
MCF7 breast = tested on: MCF7 breast
HCT-116 colon = tested on: HCT-116 colon
HCC-2998 colon = tested on: HCC-2998 colon
KM12 colon = tested on: KM12 colon
MDA-MB-468 breast = tested on: MDA-MB-468 breast

Measured: growth

CCN1CCN(Cc2ccc(NC(=O)c3cccc(-n4cc(-c5ccc(NC(C)=O)nc5)nn4)c3)cc2C(F)(F)F)CC1
inactive: T-47D breast 100% | BT-549 breast 144% | SW-620 colon 109% | MCF7 breast 70.4% | HCT-116 colon 86.3% | HCC-2998 colon 115% | KM12 colon 22.9% | MDA-MB-468 breast 74%
active: MDA-MB-435 melanoma -39.8%

O=C(Nc1cccc(C(F)(F)F)c1)c1cncc(C#Cc2cnc3ccc(N4CCOCC4)nn23)c1
active: T-47D breast 1.64% | BT-549 breast -37.5% | MDA-MB-435 melanoma 4.32% | SW-620 colon 2.23% | MCF7 breast -30% | HCT-116 colon 0.369% | HCC-2998 colon -4.89% | KM12 colon -24.1% | MDA-MB-468 breast -64.7%

CN1CCN(c2ccc(Nc3nc(N4CCN(S(=O)(=O)c5ccc(Cl)cc5)CC4)c4sccc4n3)cc2)CC1
active: T-47D breast -34.4% | MDA-MB-435 melanoma -100% | SW-620 colon -52.2% | MCF7 breast -83.5% | HCT-116 colon -49.9% | HCC-2998 colon -8.56% | KM12 colon -15.3% | MDA-MB-468 breast -96.7%
inactive: BT-549 breast 64.6%

CN(C)c1ccc(/C=C/C(=O)c2ccc(NC(=O)CN3C(=O)NC(C)(c4ccccc4)C3=O)cc2)cc1 (stereo unspecified)
inactive: T-47D breast 22.1% | BT-549 breast 49.6% | MDA-MB-435 melanoma 34% | SW-620 colon 74.5% | MCF7 breast 11.8% | HCT-116 colon 26.4% | HCC-2998 colon 38.5% | KM12 colon 23.7%
active: MDA-MB-468 breast 7.04%

[2H]C([2H])([2H])Oc1ccc2ncc(C#Cc3cncc(C(=O)Nc4ccc(CN5CCN(C)CC5)c(C(F)(F)F)c4)c3)n2n1
active: T-47D breast -24.5% | BT-549 breast -57.5% | MDA-MB-435 melanoma -67.2% | SW-620 colon -67.8% | MCF7 breast -61% | HCT-116 colon -29.5% | HCC-2998 colon -84.8% | KM12 colon -94.1% | MDA-MB-468 breast -90.3%

COc1ccc2[nH]c(=O)c(CSc3nccc(-c4ccc(Cl)cc4)n3)cc2c1
inactive: BT-549 breast 30.6% | MDA-MB-435 melanoma 55% | SW-620 colon 45.4% | HCC-2998 colon 48.3% | KM12 colon 31.7%
active: T-47D breast -8.11% | MCF7 breast 7.81% | HCT-116 colon -30.5% | MDA-MB-468 breast -28.5%

Cc1ccc(-c2cc(C(=O)N=Nc3c(O)[nH]c4ccccc34)c3ccccc3n2)cc1
inactive: T-47D breast 43.8% | BT-549 breast 34.5% | HCC-2998 colon 48.4% | KM12 colon 23.9% | MDA-MB-468 breast 26.3%
active: MDA-MB-435 melanoma 5.71% | SW-620 colon 8.14% | MCF7 breast 6.61% | HCT-116 colon -15.8%

CCCn1c(=O)c2[nH]c(-c3ccc(OCc4nc5ccc(C#N)cc5[nH]4)cc3)nc2n(CCC)c1=O
inactive: T-47D breast 35.7% | BT-549 breast 92.6% | MDA-MB-435 melanoma 97.5% | SW-620 colon 80.5% | HCT-116 colon 58.2% | HCC-2998 colon 95.3% | KM12 colon 75.5% | MDA-MB-468 breast 65.9%
active: MCF7 breast -48.9%

O=C(Cn1nc(-c2ccccc2)ccc1=O)NN1C(=O)c2ccccc2C1=O
inactive: T-47D breast 96.2% | BT-549 breast 110% | MDA-MB-435 melanoma 107% | SW-620 colon 115% | MCF7 breast 81.7% | HCT-116 colon 106% | HCC-2998 colon 108% | KM12 colon 103% | MDA-MB-468 breast 92.3%

COc1ccc(C(=O)Nc2ccc(-c3ccc4c(c3)NC(=O)/C4=C\c3ccc[nH]3)cc2)cc1
active: SW-620 colon -14.7% | MCF7 breast -31.9% | KM12 colon 1.95% | MDA-MB-468 breast -70%
inactive: T-47D breast 14.5% | BT-549 breast 88.5% | MDA-MB-435 melanoma 30.4% | HCT-116 colon 36.4% | HCC-2998 colon 31.3%

COc1cc2c(cc1OC)/C(=C\c1sc(Nc3ccc(O)cc3)nc1O)C(C(=O)O)=N2
active: MDA-MB-435 melanoma -77.3% | MDA-MB-468 breast -1.14%
inactive: T-47D breast 46.7% | BT-549 breast 57.2% | SW-620 colon 26.8% | MCF7 breast 12.3% | HCT-116 colon 21.4% | HCC-2998 colon 36.7% | KM12 colon 20.9%

COc1cc2c3c(n(CCCn4ccnc4)c(=O)c2cc1OC)-c1nc2c(cc1C3=O)OCO2
active: MCF7 breast 7.42% | MDA-MB-468 breast -29.8%
inactive: T-47D breast 21.8% | BT-549 breast 29.6% | MDA-MB-435 melanoma 52.2% | SW-620 colon 37% | HCT-116 colon 30.4% | HCC-2998 colon 72.2% | KM12 colon 59.6%

Cc1ccc(-c2nc3ccc(C(=O)N=Nc4c(O)[nH]c5ccc(Br)cc45)cc3[nH]2)cc1
active: SW-620 colon 7.03%
inactive: T-47D breast 84.7% | BT-549 breast 138% | MDA-MB-435 melanoma 57.9% | MCF7 breast 21.7% | HCT-116 colon 26.3% | HCC-2998 colon 20.5% | KM12 colon 32.6% | MDA-MB-468 breast 62.5%

Cc1ccc(-c2nc(Nc3ccc(C)c(S(N)(=O)=O)c3)c3ccccc3n2)cc1
active: MDA-MB-468 breast 1.27%
inactive: T-47D breast 84.2% | BT-549 breast 104% | MDA-MB-435 melanoma 74.6% | SW-620 colon 37.2% | MCF7 breast 26.2% | HCT-116 colon 29.5% | HCC-2998 colon 49.5% | KM12 colon 40%
